SMILES strings stand for the structures. Hit rate of the full screen: of about 2,100 compounds, about 650 (31%) were called active. About 16% were inconclusive and are not listed. The list shows a part of the results. Values without a mark were called inactive. The call rests on the fitted dose curve; in most records, active means well fitted inhibition curve with a large enough effect; inconclusive means small, poorly fitted or top-dose-only effect; inactive means flat fitted curve, though single readings scatter.
Potency means the concentration at half of the fitted maximal effect.

A short description of this assay: qHTS for inhibitors of Vif-A3G interactions: Cherry picks. Further: nearly all actives have a fitted effect of over 80% in size. On activity, negative = fluorescence increase: % of control where 0% means no effect. The conditions noted are these: HeLa A3G-eYFP + Vif (tagged APOBEC3G with the HIV-1 protein that degrades it), 24 h; Potency: eYFP fluorescence increase; series mostly up to 36.9 µM; activity, negative = fluorescence increase: at the top concentration. The text has this: The recent discovery and characterization of host restriction factors, which provide a potent defense to invading retroviruses, has provided new targets for antiviral drug development. APOBEC3G (A3G) and APOBEC3F (A3F) are potent cytidine deaminases that block HIV-1 replication; HIV-1 expresses the Vif protein, which counteracts A3G and A3F by binding to them and inducing their proteasomal degradation. The Vif-A3G and Vif-A3F interactions provide two potential targets for development of small molecules which can interfere with the ability of Vif to degrade A3G or A3F. […] To identify inhibitors that can interfere with Vif mediated degradation of A3G and A3F, we have developed Hela cell lines that stably express A3G or A3F tagged with eYFP at the C-terminal end (A3G-eYFP or A3F-eYFP, respectively) and Vif. In the absence of an inhibitor, Vif induces degradation of A3G-eYFP and A3F-eYFP, and the cells are not fluorescent. In the presence of an inhibitor, it is expected that Vif will be unable to degrade A3G-eYFP and/or A3F-eYFP, resulting in an increase in yellow fluorescence. In this assay, Vif A3G was screened against the cherry picks ordered from the MLSMR. NIH Chemical Genomics Center [NCGC] NIH Molecular Libraries Probe Centers Network [MLPCN] MLPCN Grant: MH093245 Assay Submitter (PI): Vinay Pathak, National Cancer Institute
A3G-Vif cells were harvested from T225 flask and resuspended in phenol free OPTI-MEM medium with 5% FBS. Then 5 uL of 140,000 cells/mL resuspended cells was dispensed into each well of low base Aurora COC 1,536-well plates (black walled, clear bottom) using a Multidrop Combi dispenser. After overnight culture at 37 deg C with 5% CO2, a total of 23 nL of compounds at 5 selected concentrations from the NPC or positive control (2 mM stock of MG132) in DMSO was transferred to each well of the assay plate using a pintool (Kalypsys, San Diego, CA), and the plates were further incubated at 37 deg C with 5% CO2 for 24 hours. After that, the plates were measured on Acumen Explorer (TTP Lab Tech). The fluorescence was detected by 488 nm/Ex and […].
With `CN1C(=O)C(=Cc2ccc(N3CCCCC3)o2)C(=O)N(C)C1=S`, the Potency was 7.31 µM (active).

Regarding `CCCCn1c(O)c(C(=O)/C=C/c2c[nH]c3ccccc23)c(=O)[nH]c1=O`, the Potency was 15.8 µM (active).

Regarding `CN1C(=O)C(=Cc2ccc(N3CCOCC3)o2)C(=O)N(C)C1=O`, the Potency is 23.1 µM (active).

As for `COc1ccc(-c2ccc(OC)c(OC)c2OC)cc1`, the “activity, negative = fluorescence increase” value was -11.7%.

As for `CN(C)c1ccc(/C=C/C=C2/C(=O)NC(=O)N(c3ccccc3)C2=O)cc1`, the Potency is 23.1 µM (active).

For `CC(C)c1ccc(N2C(=O)NC(=O)/C(=C/C=C/c3ccco3)C2=O)cc1`, the Potency is 17.7 µM (active).

With `Cc1c2ccncc2c(C)c2c1[nH]c1ccccc12`, the Potency is 14.6 µM (active).

`O=C1NC(=S)SC1=Cc1ccc(N(CCCl)CCCl)cc1`: the Potency is 15.8 µM (active).

Consider `CN1C(=O)/C(=C\c2ccc(N3CCCCC3)o2)C(=O)NC1=S`, for which the Potency is 17.7 µM (active).

For `Cc1cccc(CN2CCCC(C(=O)c3cccc(OC(C)C)c3)C2)n1` (configuration not stated), the “activity, negative = fluorescence increase” value is -4.3% [at 46.1 µM].

On to `C/C(=C\c1ccc(N(C)C)cc1)[N+](=O)[O-]`, for which the “activity, negative = fluorescence increase” value is 0.666%.

Take `O=C1NC(=O)N(c2ccc3c(c2)OCO3)C(=O)/C1=C\c1ccc(N2CCCCC2)o1`: the Potency is 20.6 µM (active).

With `CCN(CC)c1ccc(/C=C2\C(=O)NC(=S)N(c3ccc(OC)cc3OC)C2=O)o1`, the Potency was 16.4 µM (active).

For `Cc1cccc(-n2c(/C=C/c3ccc([N+](=O)[O-])o3)nc3ccccc3c2=O)c1`, the Potency was 3.66 µM (active).

With `NC(=Nc1ccccc1)NN=Cc1c[nH]c2ccccc12`, the “activity, negative = fluorescence increase” value is -1.44%.

`COCCNC(=O)c1c(NC(=O)c2ccc(Br)o2)n(Cc2ccccc2)c2nc3ccccc3nc12`: the Potency is 20.6 µM (active).

Take `Cc1ccccc1-n1c(/C=C/c2ccc(N(C)C)cc2)nc2ccccc2c1=O`: the Potency was 5.8 µM (active).

On to `CN1C(=O)/C(=C/c2ccc(N3CCCCCC3)o2)C(=O)NC1=S`, for which the Potency is 15.8 µM (active).

Take `CC(C)c1ccc(N2C(=O)NC(=O)/C(=C\C=C\c3ccco3)C2=O)cc1`: the Potency was 17.7 µM (active).

As to `Nc1ccc2c3c(cccc13)-c1ccccc1-2`, the Potency is 4.11 µM (active).

Regarding `CN1CCN(c2ccc(/C=C3\C(=O)NC(=S)N(c4cccc(Br)c4)C3=O)o2)CC1`, the Potency was 18.4 µM (active).

Take `CN(C)c1ccc(C(=O)c2ccc(N(C)C)cc2)cc1`: the “activity, negative = fluorescence increase” value was -0.231%.

Take `CC/C(=N\NC(=O)c1ccccc1O)c1c(O)n(Cc2ccccc2)c(=O)[nH]c1=O`: the Potency is 20.6 µM (active).

Turning to `O=C1CN=C(c2cccc(Br)c2)c2cc(Br)ccc2N1`, the “activity, negative = fluorescence increase” value is -0.913%.

Turning to `O=Cc1c(C(=O)O)n(Cc2ccc(Cl)cc2)c2ccccc12`, the Potency was 20.6 µM (active).

As to `CCN(CC)c1ccc(N=Cc2c(O)n(Cc3ccccc3)c(=O)[nH]c2=O)cc1`, the Potency was 7.31 µM (active).

With `COCCCNC(=O)c1c(NC(=O)c2ccco2)n(Cc2ccccc2)c2nc3ccccc3nc12`, the “activity, negative = fluorescence increase” value is 0.679%.

(Values after PubChem BioAssay AID651812 (National Center for Advancing Translational Sciences (NCATS), 2012).)
